# Laboratory results reported in PubChem BioAssay AID2101 (National Center for Advancing Translational Sciences (NCATS), 2009).
# In all, about 330,000 compounds went through this assay and about 300 (0.091%) were called active. Entries that show only a call come without a potency. Inconclusive results (about 4%) are left out. The sample holds actives, similar compounds and a random draw of the others, so the mix is not that of the screen. Unmarked numbers belong to inactive results. Calls come from the whole dose curve; as a rule, active = well fitted inhibition curve with a large enough effect; inconclusive = small, poorly fitted or top-dose-only effect, or effect the other way, or another doubt; inactive = no such curve, though single readings can be large or run the other way.
# Target: Lysosomal acid glucosylceramidase (Homo sapiens) (UniProt P04062)
# Assay: qHTS Assay for Inhibitors and Activators of N370S glucocerebrosidase as a Potential Chaperone Treatment of Gaucher Disease
# Settings: N370S GC spleen homogenate, 4MU-glucoside fluorescence; series mostly up to 59.4 µM
# From the text: NIH Chemical Genomics Center [NCGC]
# NIH Molecular Libraries Probe Production Centers Network [MLPCN]
# Assay Submitter (PI): Wei Zheng
# Glucocerebrosidase (GC) catalyzes the hydrolysis of beta-glucocerebroside to glucose and ceramide in lysosomes. Mutations in the glucocerebrosidase gene result in Gaucher disease, an autosomal recessive lysosomal storage disorder. Many of the mutations encountered in patients with Gaucher disease are missense alterations that may cause misfolding, decreased stability and/or mistrafficking of this lysosomal protein. […] These inhibitors include iminosugar analogs and three non-iminosugar inhibitors identified from a previous HTS of 62,000 compounds with the wild type recombinant enzyme. However, the enhancement of enzyme activity by the chaperone action of an enzyme inhibitor must be balanced against the direct inhibition of the enzyme. An enzyme activator could also function as a chaperone by binding to the enzyme and helping to correct its misfolding and mistrafficking. While activators for GC have not yet been identified, they may have better therapeutic potential than inhibitors. Therefore the discovery and development of chemical activators may provide a new strategy for the chaperone therapy.
# We have optimized a new assay using N370S mutant GC derived from the spleen of a Gaucher patient. […] In addition, the MLPCN compound library has expanded, which increases the chance of finding new and better probes.
# NCGC Assay Protocol Summary:
# This is a fluorogenic enzyme assay with 4-methylumbelliferyl-beta-D-glucopyranoside as the substrate and N370S glucocerebrosidase from human spleen homogenate as the enzyme preparation. Upon the hydrolysis of this fluorogenic substrate, the resulting product, […] which can be detected by a standard fluorescence plate reader. Data were normalized to the controls for basal activity (without enzyme) and 100% activity (with enzyme). The AC50 values were determined from concentration-response data modeled with the standard Hill equation.
# Assay buffer: 50 mM citric acid (titrated with potassium phosphate to pH 5.0), 100 mM potassium chloride, 10 mM sodium chloride, 1 mM magnesium chloride, 0.01% Tween-20.
# 1536-well assay protocol:
# (1) Add 2 ul/well of spleen homogenate (27 ug final)
# (2) Add 23 nL compounds in DMSO solution. The final titration was 0.5 nM to 58 uM.
# (3) Add 2 ul of substrate (1 mM final)
# (4) Incubate at 37C for 40 min.
# (5) Add 2 ul stop solution (1M NaOH and 1M Glycine mixture, pH 10)
# (6) Detect the assay plate in a ViewLux plate reader (PerkinElmer) with Ex=365 nm and Em=440nm.
# Keywords: Glucocerebrosidase, beta-glucosidase, Gaucher Disease, pharmacological chaperone, chaperone therapy, high throughput screening, glucocerebrosidase inhibitor, MLSMR, MLSCN, NIH Roadmap, qHTS and NCGC
# Potency is the fitted concentration of half-maximal effect.
SMILES,"activity change, negative = inhibition",Potency
O=S(=O)(Nc1ccc2nc(N3CCOCC3)sc2c1)c1ccccc1,inactive,
CCOc1ccc(N(CC(=O)Nc2cccc(OC)c2)S(C)(=O)=O)cc1,inactive,
CCCCC/C=C\C/C=C\C/C=C\CCCCC(=O)NCC(=O)O,inactive,
CCc1c2c(nc3ccc(O)cc13)-c1cc3c(c(=O)n1C2)COC(=O)[C@]3(O)CC,inactive,
c1ccc(Oc2ccccc2)cc1,inactive,
O=NO,inactive,
CC(=O)c1ccc(N2CCN(C(=O)c3ccc(Cl)c(S(=O)(=O)NC4CC4)c3)CC2)c(F)c1,inactive,
O=c1cc(-c2ccc(O)cc2)oc2c([C@@H]3O[C@H](CO)[C@@H](O)[C@H](O)[C@H]3O)c(O)cc(O)c12,inactive,
FC(F)(F)c1ccccc1-c1cc(NCc2ccccc2)ncn1,inactive,
O=C1CC(=O)Nc2cc(S(=O)(=O)N3CCN(c4cccc(C(F)(F)F)c4)CC3)ccc2N1,,14.1 µM (active)
Cc1nc2cc(-c3ccc(F)cc3)nn2c(N2CCOCC2)c1C,inactive,
COC(=O)CCc1ccccc1S(=O)(=O)N(CCC(=O)OC)Cc1ccccc1,inactive,
COc1ccc(CNC(=O)COC(=O)c2c(C)nn(-c3ccccc3)c2C)cc1OC,inactive,
CCOc1ccc(N(CC(=O)NCCc2ccc(F)cc2)S(=O)(=O)c2ccccc2)cc1,inactive,
O=C(CN1CCCSc2ccccc21)N1CCN(S(=O)(=O)c2ccccc2)CC1,inactive,
CN(CC(=O)Nc1cccc(F)c1)C(=O)CC1CCCC1,inactive,
COc1ccc(N(CC(=O)NC2CCCCC2)S(=O)(=O)c2c(C)[nH]c(=O)[nH]c2=O)cc1,,3.98 µM (active)
CC[C@H](C)[C@H](NC(=O)[C@@H](N)CCC(=O)O)C(=O)N[C@@H](CC(C)C)C(=O)N[C@@H](CC(=O)O)C(=O)N[C@H](C(=O)N1CCC[C@H]1C(=O)N[C@@H](CO)C(=O)N[C@H](C(=O)O)[C@@H](C)O)C(C)C,inactive,
CSc1ccccc1NC(=O)COC(=O)CCCOc1ccc(C)cc1,inactive,
O=C(NCCc1ccc(F)cc1)c1ccc(S(=O)(=O)N2CCCCC2)cc1,inactive,
O=[N+]([O-])c1ccc(N=Cc2c(O)ccc3ccccc23)cc1,inactive,
CCN(CC)/[N+]([O-])=N/Oc1cc(O/[N+]([O-])=N/N2CCCC2CO)c([N+](=O)[O-])cc1[N+](=O)[O-] (stereo unspecified),inactive,

SMILES,"activity change, negative = inhibition",Potency
CC(O)[C@@H](N)C(=O)O (stereo partly specified),inactive,
S=C(NCCCc1cnc[nH]1)NCCCN(Cc1ccc(Cl)c(Cl)c1)c1ccc(Br)cn1,,1 µM (active)
Cc1cc(C)c(C#N)c(SCC(=O)N(CC(C)C)C2CCS(=O)(=O)C2)n1 (stereo unspecified),inactive,
CCCN(c1ccc(C(C)C)cc1)S(=O)(=O)c1c(C)[nH]c(=O)[nH]c1=O,inactive,
COc1ccc2[nH]cc(CCNc3ncnc4ccc(-c5ccc(C(=O)N(C)C)cc5)cc34)c2c1,inactive,
Cc1ccc(C)c(NC(=O)CN(C)C(=O)c2ccc3ncsc3c2)c1,inactive,
CCCCCCN(C(=O)CCCCCN1C(=O)NC(c2ccc(C(F)(F)F)cc2)C(C(=O)OCc2ccccc2)=C1C)C(C(=O)NCCCC)c1ccc(OCC(=O)OC)c(C(=O)OC)c1 (stereo unspecified),inactive,
COc1ccc(N(CC(=O)NC2CCCCCCC2)S(=O)(=O)c2c(C)nn(C)c2C)cc1,inactive,
Cc1occc1-c1nnc(SCC(=O)NC2(C#N)CCCC2)n1C,inactive,
CC(Nc1oc(-c2ccccc2)nc1-c1ccccc1)c1ccccc1 (stereo unspecified),inactive,
CC1CCCC(NC(=O)c2cc(-c3ccncc3)nc3ccccc23)C1C (stereo unspecified),inactive,
O=C(COc1ccccc1O)NC1CCCC1,inactive,
CCOc1ccc(N(CC(=O)NCc2ccc(OC)cc2)S(=O)(=O)c2c(C)noc2C)cc1,inactive,
Cc1cccc(N2CCN(S(=O)(=O)c3ccc4[nH]c(=O)c(=O)[nH]c4c3)CC2C)c1 (stereo unspecified),,12.6 µM (active)
CC/C=C/C/C=C/C/C=C/CCCCCCCC(=O)OCC,inactive,
CCCCC(CC)CN (stereo unspecified),inactive,
Cc1ccc(NC(=O)CCC(=O)N2CCC(c3ccccc3)=N2)cc1S(=O)(=O)N1CCCCC1,inactive,
CCOC(OCC)OCC,inactive,
C=CCOC(=O)C(C(C)=O)C(NC(=O)OC)c1ccccc1 (stereo unspecified),-15.4% [at 12.8 µM],
COc1cccc(-c2cc(=O)c3cc(NC(=O)c4ccc(C)cc4)ccc3[nH]2)c1,inactive,
CC(=O)OCCC(C)C,inactive,
CC(C)C(NC(=O)c1c(F)cccc1F)C(=O)NCc1ccncc1 (stereo unspecified),inactive,

SMILES,"activity change, negative = inhibition",Potency
CCOC(=O)[C@]1(C(/C=C/c2ccco2)NC(=O)OC)CCCC1=O (stereo partly specified),2.17% [at 12.8 µM],
O=C1C2C(c3ccccc3)CC=CC2C(c2ccoc2)N1Cc1ccccc1 (stereo unspecified),inactive,
O=C1[C@H]2[C@H]3[C@H](O)[C@H](O)C/C(=N/OCc4ccccc4)[C@H]3CC[C@@H]2C(=O)N1Cc1ccccc1,4.77% [at 12.8 µM],
C[C@]12CC[C@@H]3C(=CCc4cc(O)ccc43)[C@@H]1CCC2=O,inactive,
O=C(c1cnccn1)N1CCC2(CCN(Cc3cc(C(F)(F)F)cc(C(F)(F)F)c3)CC2)CC1,inactive,
CC(=O)Nc1ccc(S(=O)(=O)N2CCN(S(=O)(=O)c3cccs3)CC2)cc1,inactive,
CC1CC[C@@]23CCC4(C)[C@@]5(C)CCC6C(C)(C)C(O)CC[C@@]6(C)C5C=C[C@@]4(OC2=O)C3C1C (stereo partly specified),inactive,
COc1ccc(Cl)cc1NC(=O)CN(C)CC(=O)Nc1ccc2c(c1)OCO2,inactive,
CCOc1ccc(N(CC(=O)NC2CCCCCC2)S(=O)(=O)c2c(C)[nH]c(=O)[nH]c2=O)cc1,,2.51 µM (active)
C/C=C(\C)C(=O)OC1C(OC(=O)C2(C)OC2C)c2cc3ccc(=O)oc3cc2OC1(C)C (stereo unspecified),inactive,
Cc1ccccc1Nc1nc(N)nc(COC(=O)CCC(=O)c2ccc(F)cc2)n1,inactive,
COc1cccc(CC(=O)N2CCc3nc(COc4ccccc4)c4c(c3C2)CO[C@@H](C)C4)c1,3.29% [at 12.8 µM],
Cc1cc(C(C)(C)C)n2nc(C)c(-c3ccccc3)c2n1,inactive,
CCOC(=O)Cc1csc(SCC(=O)Nc2ccc(C)cc2F)n1,inactive,
Oc1ccc(O)c2c(O)cccc12,inactive,
Nc1nc2c(ncn2[C@@H]2O[C@H](COP(=O)(O)OP(=O)(O)OP(=O)(O)O)[C@@H](O)C2O)c(=O)[nH]1 (stereo partly specified),inactive,
COc1ccc(-c2nc3c(c4c2C[C@H](c2ccccc2)OC4)CN(C(=O)C2CC2)CC3)c(C)c1,-14.3% [at 12.8 µM],
C[C@H]1CC[C@H](C(=O)O)N[C@@H]1c1ccc(C#Cc2ccccc2)cc1,5.48% [at 12.8 µM],
COc1cccc(N(CC(=O)NC2CCCCCC2)S(=O)(=O)c2ccccc2)c1,inactive,
C=CCC1CCC(=O)N2CCCC12 (stereo unspecified),-6.15% [at 136 µM],
CC(=O)CC(C)C,inactive,
Cc1ccc(/C(=C/CN2CCCC2)c2ccccn2)cc1,inactive,
